“And” between values parts separate entries of the source, which are not always exact repeats. Equal entries are not always repeated. Results filed as inconclusive are left out. Where a structure was tested more than once in an assay, its records may differ in their call. The source made the active and inactive calls. Unless noted, how the calls were made is not given here.
system: Aerobactin synthetase IucA (Klebsiella pneumoniae); assay: inhibition of K. pneumoniae IucA enzyme – biochemical, Tocris library, absorbance (AID 1345561); details: purified IucA enzyme assay, absorbance (OD) read-out; stronger effect = lower value;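 tested at 8 µM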;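 further: 100% = enzyme without compound and 0% = no enzyme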

| SMILES | remaining activity |
| --- | --- |
| O=c1c(-c2ccc(O)cc2)coc2cc(O)ccc12 | 111% (inactive) |
| NC(=O)c1cccc(N)c1 | 96.2% (inactive) |
| O=C(O)c1cc([N+](=O)[O-])ccc1NCCCc1ccccc1 | 93.2% (inactive) |
| C[C@@]12C(=O)OC(=O)[C@]1(C)[C@H]1CC[C@@H]2O1 | 119% (inactive) |
| CCOC(=O)C1=C(O)C(=O)N(Cc2ccccc2)C1 | 101% (inactive) |
| CCCC(=O)Nc1ncnc2c1ncn2[C@@H]1O[C@@H]2COP(=O)(O)O[C@H]2[C@H]1OC(=O)CCC | 106% (inactive) |
| CC(CCc1ccc(O)cc1)NCCc1ccc(O)c(O)c1 (stereo not given) | 94.6% (inactive) |
| CCN1CCCC1CNC(=O)c1cc(S(N)(=O)=O)ccc1OC (stereo not given) | 107% (inactive) |

system: not listed separately; assay: viability loss in pontine glioma line – cell-based, SU-DIPG-XVII, MIPE5.0, CellTiter-Glo, qHTS, dose response (AID 1347060; cut-off not given, nearly all actives have AC50 up to about 26 µM;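 on AC50: cells exposed to compound for 48 hours before viability readout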); details: CellTiter-Glo ATP luminescence

| SMILES | outcome | AC50 |
| --- | --- | --- |
| NC(=O)c1cccc(N)c1 | inactive | – |
| C[C@@]12C(=O)OC(=O)[C@]1(C)[C@H]1CC[C@@H]2O1 | – | 2630 nM (active) |
| CCOC(=O)C1=C(O)C(=O)N(Cc2ccccc2)C1 | inactive | – |

system: not listed separately; assay: viability loss in pontine glioma line – cell-based, SU-DIPG-XIII, MIPE4.0, CellTiter-Glo, qHTS, dose response (AID 1347061; cut-off not given, nearly all actives have AC50 up to about 37 µM;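 further: cells exposed to compound for 48 hours before readout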); details: CellTiter-Glo ATP luminescence

| SMILES | outcome |
| --- | --- |
| O=c1c(-c2ccc(O)cc2)coc2cc(O)ccc12 | inactive |
| CC(CCc1ccc(O)cc1)NCCc1ccc(O)c(O)c1 (stereo not given) | inactive |
| CCN1CCCC1CNC(=O)c1cc(S(N)(=O)=O)ccc1OC (stereo not given) | inactive |

system: not listed separately; assay: viability loss in pontine glioma line – cell-based, JHH-DIPG-1, MIPE4.0, CellTiter-Glo, qHTS, dose response (AID 1347062; cut-off not given, nearly all actives have AC50 up to about 27 µM); details: JHH-DIPG-1 viability, CellTiter-Glo ATP luminescence

| SMILES | outcome |
| --- | --- |
| O=c1c(-c2ccc(O)cc2)coc2cc(O)ccc12 | inactive |
| NC(=O)c1cccc(N)c1 | inactive |
| CCOC(=O)C1=C(O)C(=O)N(Cc2ccccc2)C1 | inactive |
| CC(CCc1ccc(O)cc1)NCCc1ccc(O)c(O)c1 (stereo not given) | inactive |
| CCN1CCCC1CNC(=O)c1cc(S(N)(=O)=O)ccc1OC (stereo not given) | inactive |

system: not listed separately; assay: viability loss in pontine glioma line – cell-based, SU-DIPG-IV, MIPE4.0, CellTiter-Glo, qHTS, dose response (AID 1347063; cut-off not given, nearly all actives have AC50 up to about 30 µM;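 further: compound exposure lasted 48 hours before the viability readout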); details: CellTiter-Glo ATP luminescence

| SMILES | outcome |
| --- | --- |
| O=c1c(-c2ccc(O)cc2)coc2cc(O)ccc12 | inactive |
| NC(=O)c1cccc(N)c1 | inactive |
| CCOC(=O)C1=C(O)C(=O)N(Cc2ccccc2)C1 | inactive |
| CC(CCc1ccc(O)cc1)NCCc1ccc(O)c(O)c1 (stereo not given) | inactive |

system: not listed separately; assay: viability loss in pontine glioma line – cell-based, SU-DIPG-XXV, MIPE5.0, CellTiter-Glo, qHTS, dose response (AID 1347065; cut-off not given, nearly all actives have AC50 up to about 26 µM;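 further: cells exposed to compound for 48 hours before ATP readout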); details: CellTiter-Glo ATP luminescence

| SMILES | outcome | AC50 |
| --- | --- | --- |
| NC(=O)c1cccc(N)c1 | inactive | – |
| C[C@@]12C(=O)OC(=O)[C@]1(C)[C@H]1CC[C@@H]2O1 | – | 1860 nM (active) |
| CCOC(=O)C1=C(O)C(=O)N(Cc2ccccc2)C1 | inactive | – |

system: not listed separately; assay: growth inhibition of DIPG cells – cell-based, MIPE4.0 library, CellTiter-Glo luminescence, qHTS (AID 1347066; cut-off not given, nearly all actives have AC50 up to about 30 µM;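 further: cells exposed to compound for 48 hours before readout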); details: SU-DIPG-VI viability, CellTiter-Glo ATP luminescence

| SMILES | outcome |
| --- | --- |
| O=c1c(-c2ccc(O)cc2)coc2cc(O)ccc12 | inactive |
| NC(=O)c1cccc(N)c1 | inactive |
| CCOC(=O)C1=C(O)C(=O)N(Cc2ccccc2)C1 | inactive |

system: not listed separately; assay: JHH-DIPG-1 glioma cell viability, MIPE5.0 library, CellTiter-Glo luminescence, qHTS (AID 1347067; cut-off not given, nearly all actives have AC50 up to about 26 µM;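 further: cells exposed to compound for 48 hours before readout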); details: JHH-DIPG-1 glioma viability, CellTiter-Glo ATP luminescence

| SMILES | outcome | AC50 |
| --- | --- | --- |
| O=c1c(-c2ccc(O)cc2)coc2cc(O)ccc12 | inactive | – |
| NC(=O)c1cccc(N)c1 | inactive | – |
| C[C@@]12C(=O)OC(=O)[C@]1(C)[C@H]1CC[C@@H]2O1 | – | 2350 nM (active) |
| CCOC(=O)C1=C(O)C(=O)N(Cc2ccccc2)C1 | inactive | – |

system: not listed separately; assay: growth inhibition of DIPG cells – cell-based, MIPE5.0 library, qHTS (AID 1347068; cut-off not given, nearly all actives have IC50 up to about 30 µM;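 on IC50: cells exposed to compound for 48 hours before viability readout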); details: SU-DIPG-XXV viability

| SMILES | outcome | IC50 |
| --- | --- | --- |
| O=c1c(-c2ccc(O)cc2)coc2cc(O)ccc12 | inactive | – |
| NC(=O)c1cccc(N)c1 | inactive | – |
| C[C@@]12C(=O)OC(=O)[C@]1(C)[C@H]1CC[C@@H]2O1 | – | 2950 nM (active) |

system: not listed separately; assay: viability loss with induced miR-34 in A549 – imaging, A549 dox-inducible miR-34, nuclei and caspase counts, primary screen (AID 1347080;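 active means compounds whose cell count with miR-34 switched on is under 0.7 times the count with it off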); details: A549 miR-34 inducible, Hoechst nuclei count, 48 h; stronger effect = lower value; cell number ratio, induced over uninduced

| SMILES | fold change |
| --- | --- |
| O=C(O)c1cc([N+](=O)[O-])ccc1NCCCc1ccccc1 | 1.03 (inactive) and 0.858 (inactive) and 0.935 (inactive) |
| C[C@@]12C(=O)OC(=O)[C@]1(C)[C@H]1CC[C@@H]2O1 | 0.592 (active) and 1.01 (inactive) |
| CCOC(=O)C1=C(O)C(=O)N(Cc2ccccc2)C1 | 0.926 (inactive) and 0.964 (inactive) |
| CCCC(=O)Nc1ncnc2c1ncn2[C@@H]1O[C@@H]2COP(=O)(O)O[C@H]2[C@H]1OC(=O)CCC | 1.04 (inactive) and 0.902 (inactive) |

same assay, conditions: A549 miR-34 inducible, Hoechst nuclei count, 48 h; measured here: relative caspase fold change +Dox/-Dox

| SMILES | fold change |
| --- | --- |
| O=C(O)c1cc([N+](=O)[O-])ccc1NCCCc1ccccc1 | 1.22 and 0.934 and 0.883 |
| C[C@@]12C(=O)OC(=O)[C@]1(C)[C@H]1CC[C@@H]2O1 | 2.6 and 1.41 |
| CCOC(=O)C1=C(O)C(=O)N(Cc2ccccc2)C1 | 1.46 and 1.07 |
| CCCC(=O)Nc1ncnc2c1ncn2[C@@H]1O[C@@H]2COP(=O)(O)O[C@H]2[C@H]1OC(=O)CCC | 0.758 and 0.739 |

same assay, conditions: A549 miR-34 inducible, Hoechst nuclei count, 48 h; measured here: total cells with miR-34 induction; stronger effect = lower value

| SMILES | cell count |
| --- | --- |
| O=C(O)c1cc([N+](=O)[O-])ccc1NCCCc1ccccc1 | 10800 and 5570 and 8160 |
| C[C@@]12C(=O)OC(=O)[C@]1(C)[C@H]1CC[C@@H]2O1 | 223 and 535 |
| CCOC(=O)C1=C(O)C(=O)N(Cc2ccccc2)C1 | 9870 and 8960 |
| CCCC(=O)Nc1ncnc2c1ncn2[C@@H]1O[C@@H]2COP(=O)(O)O[C@H]2[C@H]1OC(=O)CCC | 5610 and 9020 |

same assay, conditions: A549 miR-34 inducible, Hoechst nuclei count, 48 h; measured here: total cells without miR-34 induction

| SMILES | cell count |
| --- | --- |
| O=C(O)c1cc([N+](=O)[O-])ccc1NCCCc1ccccc1 | 10500 and 6480 and 8730 |
| C[C@@]12C(=O)OC(=O)[C@]1(C)[C@H]1CC[C@@H]2O1 | 376 and 530 |
| CCOC(=O)C1=C(O)C(=O)N(Cc2ccccc2)C1 | 10700 and 9300 |
| CCCC(=O)Nc1ncnc2c1ncn2[C@@H]1O[C@@H]2COP(=O)(O)O[C@H]2[C@H]1OC(=O)CCC | 5380 and 10000 |

system: not listed separately; assay: chitosan synthesis blockers in C. neoformans – flow cytometry, Cibacron Brilliant Red staining (AID 1347148); details: Cryptococcus neoformans chitosan, stronger effect = lower value; at 10 µM unless noted;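 further: compound exposure lasted three days at 37 degrees C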

| SMILES | fold fluorescence |
| --- | --- |
| NC(=O)c1cccc(N)c1 | 5.59 [at 367.2 µM] (inactive) |
| O=C(O)c1cc([N+](=O)[O-])ccc1NCCCc1ccccc1 | 4.56 [at 166.5 µM] (inactive) |
| CCCC(=O)Nc1ncnc2c1ncn2[C@@H]1O[C@@H]2COP(=O)(O)O[C@H]2[C@H]1OC(=O)CCC | 10.2 [at 101.8 µM] (inactive) |

From PubChem BioAssay
